Test results reported in article PMC9838217, “Structure of SALL4 zinc finger domain reveals link between AT-rich DNA binding and Okihiro syndrome”.
Residue numbers refer to the chain shown, from its start.

What was measured:
[1] = molecular target: T1, SALL4 ZFC4 R900W (HT-SELEX) (Mus musculus, UniProt Q8BX22 870-940, R900W); assay: HT-SELEX; high values mean tight binding; settings: protein: recombinant; vector His6-GST; dsDNA, one strand shown
T1 sequence: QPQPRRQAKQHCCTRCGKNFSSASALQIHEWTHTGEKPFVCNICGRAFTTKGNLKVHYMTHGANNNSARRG
In short: (§1)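 Each canonical k-mer's binding signal is its read fraction expressed as fold change over the initial random library. Reads came from MiSeq sequencing, scanned for 6-mers, after up to 6 triplicate cycles in which purified recombinant mouse SALL4 zinc finger cluster 4 (residues 870–940, 1 µg) bound library DNA (1.5 µg first cycle, 200 ng later) in 100 µl of 10 mM Tris–HCl pH 7.5, 50 mM NaCl, poly(dI-dC), DTT for 10 min at room temperature. Complexes were then Ni2+ bead-captured, washed, PCR-amplified and reselected.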

[2] = molecular target: T2, SALL4 ZFC4 G921D (HT-SELEX) (Mus musculus, UniProt Q8BX22 870-940, G921D); assay: HT-SELEX; high values mean tight binding; settings: protein: recombinant; vector His6-GST; dsDNA, one strand shown
T2 sequence: T1 sequence with W31R, G52D
In short: as §1

Row | Sequence | binding signal [1] [fold-change vs cycle 0] | binding signal [2] [fold-change vs cycle 0]
1 | CAGCCG | 0.115 ± 0.00217 | 0.229 ± 0.0654
2 | CGGAGC | 0.166 ± 0.00611 | 0.286 ± 0.0677
3 | CGCACG | 0.0997 ± 0.0037 | 0.21 ± 0.071
4 | CATGGC | 0.357 ± 0.0224 | 0.495 ± 0.0505
5 | CGCGTC | 0.112 ± 0.0164 | 0.207 ± 0.0615
6 | CAGCCA | 0.309 ± 0.0234 | 0.442 ± 0.0984
7 | GACCCC | 0.276 ± 0.00974 | 0.391 ± 0.051
8 | CAGGGC | 0.185 ± 0.0225 | 0.31 ± 0.0787
9 | CCCGTC | 0.236 ± 0.0162 | 0.34 ± 0.0606
10 | ATGATG | 1.51 ± 0.0621 | 1.43 ± 0.0931
11 | ACGTGC | 0.314 ± 0.00898 | 0.439 ± 0.0607
12 | AGAGGC | 0.355 ± 0.0197 | 0.484 ± 0.0611
13 | CAAGCG | 0.313 ± 0.0138 | 0.452 ± 0.0669
14 | AGCAGC | 0.286 ± 0.013 | 0.426 ± 0.0467
15 | CGGCTC | 0.124 ± 0.00754 | 0.242 ± 0.0735
16 | CACAGC | 0.324 ± 0.0122 | 0.442 ± 0.0707
17 | CCGCCG | 0.0347 ± 0.00309 | 0.117 ± 0.0571
18 | CACGCG | 0.116 ± 0.0104 | 0.214 ± 0.0541
19 | GCTAGC | 0.329 ± 0.0178 | 0.477 ± 0.0879

Row | Sequence | binding signal [1] [fold-change vs cycle 0] | binding signal [2] [fold-change vs cycle 0]
20 | ACGGCG | 0.0768 ± 0.0155 | 0.177 ± 0.0582
21 | GGCCTA | 0.299 ± 0.00892 | 0.443 ± 0.0788
22 | GCCGCC | 0.0335 ± 0.00625 | 0.107 ± 0.0564
23 | TCGTAA | 1.29 ± 0.0564 | 1.25 ± 0.113
24 | CCGACG | 0.143 ± 0.00739 | 0.255 ± 0.0634
25 | CCCCGC | 0.0783 ± 0.012 | 0.179 ± 0.0709
26 | GTCGAC | 0.301 ± 0.0134 | 0.452 ± 0.0612
27 | CGAACG | 0.36 ± 0.0176 | 0.474 ± 0.087
28 | CCACCG | 0.209 ± 0.0206 | 0.322 ± 0.0675
29 | CGCCCG | 0.0459 ± 0.011 | 0.128 ± 0.0586
30 | CGGCCC | 0.0477 ± 0.00335 | 0.134 ± 0.0582
31 | GCCCTA | 0.353 ± 0.0173 | 0.496 ± 0.0842
32 | CCCCAC | 0.272 ± 0.0152 | 0.375 ± 0.0668
33 | CGGCTA | 0.246 ± 0.00516 | 0.375 ± 0.0584
34 | CCGGCC | 0.0476 ± 0.00257 | 0.135 ± 0.0646
35 | GGCACA | 0.256 ± 0.0249 | 0.414 ± 0.0716
36 | GCGCCC | 0.0344 ± 0.0044 | 0.116 ± 0.0623
37 | GCCCAA | 0.245 ± 0.0152 | 0.387 ± 0.0671
38 | GGCTCA | 0.336 ± 0.00359 | 0.477 ± 0.0634

Row | Sequence | binding signal [1] [fold-change vs cycle 0] | binding signal [2] [fold-change vs cycle 0]
39 | CCCCCC | 0.217 ± 0.0203 | 0.314 ± 0.0628
40 | CGCCTC | 0.152 ± 0.0261 | 0.277 ± 0.0696
41 | ACCGCC | 0.117 ± 0.0115 | 0.235 ± 0.0718
42 | CCCGCA | 0.139 ± 0.0116 | 0.246 ± 0.066
43 | CCCGGC | 0.0588 ± 0.00399 | 0.151 ± 0.0654
44 | AGTCGC | 0.244 ± 0.0172 | 0.386 ± 0.0654
45 | TGCGCA | 0.136 ± 0.00666 | 0.263 ± 0.0848
46 | ACCGCT | 0.31 ± 0.02 | 0.44 ± 0.0953
47 | CCAGCA | 0.359 ± 0.0242 | 0.477 ± 0.0744
48 | ATCGCG | 0.221 ± 0.00468 | 0.363 ± 0.0564
49 | ATCGGC | 0.223 ± 0.00552 | 0.362 ± 0.0707
50 | GCGGCA | 0.0597 ± 0.00711 | 0.158 ± 0.0724
51 | ACCGGG | 0.239 ± 0.0269 | 0.357 ± 0.0693
52 | GCACCC | 0.1961 ± 0.000728 | 0.322 ± 0.0644
53 | AGAATA | 2.17 ± 0.0929 | 1.84 ± 0.188
54 | CGCAAG | 0.289 ± 0.0102 | 0.411 ± 0.0549
55 | TGGCCA | 0.236 ± 0.00832 | 0.386 ± 0.0718
56 | CGCCGC | 0.0234 ± 0.0032 | 0.091 ± 0.0475
57 | GCCGGA | 0.106 ± 0.00682 | 0.224 ± 0.0644
